Source: PubChem (several laboratories)
The list is not random: actives were taken first. Their share in the collection is about 3.6%.
CRFBP-R2 block: antagonists of CRF-binding protein/CRF-R2 receptor complex | inhibition, % at 11.8 µM | HEK293 CRF-R2/CRF-BP, CRF-induced calcium fluorescence | hit rate 0.59% among 350,000 | AID 588475;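 active means inhibition of the ligand-induced calcium signal above about 50% at the single tested concentration, limit read from the data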
FAS TE block: blocks the thioesterase domain of human fatty acid synthase; inhibition, % at 15 µM; AID 602261; recombinant FAS-TE, OMFH fluorogenic substrate, fluorescence endpoint; P49327; hit rate 0.67% among 360,000;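 active means compounds whose normalised, plate-corrected inhibition of enzyme fluorescence in the single-dose primary screen is 50% or more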;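 further: 0% = DMSO with enzyme and 100% = substrate without enzyme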
NRP1-CendR mod: NRP-1/CendR interaction modulation | FAM-RPARPAR peptide binding to NRP-1, fluorescence polarization | inhibition, % at 25 µM | hit rate 0.85% among 360,000 | AID 602438;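 active means inhibition or corrected inhibition above about 18%, plus a signal ratio from 0.5 to 1.5, limit read from the data, passing the limit was not always enough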
Myeloid diff MLP: myeloid differentiation induction; ER-HoxA9 myeloid progenitors, lysozyme-GFP differentiation, flow cytometry; calls only at 10 µM; hit rate 1% among 360,000;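 active means normalized GFP-positive differentiation at or above the plate's own cutoff, the solvent-only control mean plus 3 SD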;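 further: cells exposed to compound for four days before flow analysis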
NadD inh: blocks S. aureus nicotinate mononucleotide adenylyltransferase | inhibition, % at 20 µM | purified NadD enzyme, colorimetric absorbance read-out | hit rate 0.78% among 360,000; in the data active means inhibition above about 26%
* hit, by the source's call; i = inactive; u = inconclusive; x = not tested or not shown; + = active, no number.

SMILES	CRFBP-R2 block	FAS TE block	NRP1-CendR mod	Myeloid diff MLP	NadD inh
Cc1ccccc1Cn1nnc(-c2ccc(F)cc2)n1	9	18	8	i	-2
O=C(O)c1cnn(-c2nc(-c3ccc(Cl)c(Cl)c3)cs2)c1C(F)(F)F	50*	16	-21	i	-3
CCOc1ncccc1C(=O)Nc1ccc(C)c(S(=O)(=O)N2CCCCCC2)c1	-9	24	12	i	-13
O=C(/C=C/c1ccco1)Nc1nnc(-c2ccco2)s1	-13	-12	-15	+	10
O=C(Nc1cccnc1)C1Cc2c(-c3ccco3)ccnc2O1 (stereo not drawn)	x	-9	-2	i	-4
CC1CCC(NC(=O)CN2C(=O)C3CC=CCC3C2=O)CC1 (stereo not drawn)	1	0	0	i	-3
O=C(NCc1cc(C(F)(F)F)cc(C(F)(F)F)c1)C1CC(c2ccc(C(F)(F)F)cc2)=NO1 (stereo not drawn)	-8	22	-13	i	2
COc1ccc2c(c1)[C@H]1[C@H](CO2)[C@H](c2ccccc2)[C@]2(C)C(=O)Nc3ccccc3C(=O)N12	8	44	14	i	-6
COC(=O)/C=C/c1c(C)nc(NCc2ccccc2)nc1Cl	-16	-3	-22	+	-4
COc1ccc(Nc2nc3ccccc3s2)cc1	-2	11	-1	i	4
Cc1ccc(S(=O)(=O)N(C)c2ccc(C(=O)NCCc3ccccc3)cc2)cc1	3	17	1	i	-7
O=Cc1cn(-c2ccccc2)nc1-c1ccc2c(c1)OCCO2	61*	5	0	i	-11
COC(=O)C1=C[C@@H](C(=O)OC)[C@@H]2C3=C(C(=O)[C@]2(C)NC(=O)c2ccccc2)[C@H](C)n2c(=O)n(-c4ccccc4)c(=O)n2[C@@H]3C1	11	-4	7	i	0
Cc1cccc(NC(=O)Cn2nnc(-c3cccs3)n2)c1C	6	-9	0	+	2
CCCn1nc2cc(C(=O)NCCCCc3ccccc3)ccc2c1OCC	-9	0	0	i	-8
C=CCN1C=C2C(=O)C(C)(OC(=O)CCC(=O)OC)C(=O)C=C2C=C1C1CC1 (stereo not drawn)	-7	-8	38*	i	3
O=C(Cc1ccc([N+](=O)[O-])cc1)Nc1ccc(O)cc1C(=O)O	0	-6	3	i	0
CC(C)COC(=O)N(C)C[C@H]1OCc2cnnn2CCCC(=O)N([C@H](C)CO)C[C@H]1C	-7	-9	-7	i	-2
CC(C)N(C(=O)COC(=O)c1cncc(Br)c1)C(C)C	104*	-5	-1	i	-4
O=C(N/N=C/c1cc(Br)cc(Br)c1O)c1cccc(S(=O)(=O)N2CCOCC2)c1	-54	26	-137	i	35*
CCCCn1nnnc1C(c1cc2ccccc2o1)N1CCN(CC(=O)N2CCCC2)CC1 (stereo not drawn)	x	-10	-6	i	1
Cc1noc(C)c1S(=O)(=O)N1CCC(C(=O)N2CCN(c3ccc(Cl)cc3)CC2)CC1	58*	-5	11	i	-3
CCS(=O)(=O)c1nc(S(=O)(=O)c2ccc(C)cc2)c(N2CC(C)OC(C)C2)s1 (stereo not drawn)	-12	8	-3	+	-1
CC(C)CN(C(=O)COC(=O)C1c2ccccc2Oc2ccccc21)C1CCS(=O)(=O)C1 (stereo not drawn)	3	14	24*	i	-10
CCOC(=O)C1=C(C)NC(=O)NC1c1ccc(NC(C)=O)cc1 (stereo not drawn)	-12	-2	-12	i	-1
SMILES	CRFBP-R2 block	FAS TE block	NRP1-CendR mod	Myeloid diff MLP	NadD inh
CCOc1ccc(NC(=O)/C(C#N)=C/c2ccc(N3CCCC3)c(C)c2)cc1	-135	-44	-117	+	7
O=C(/C=C/c1ccccc1)NC(=S)Nc1ccccc1	-8	8	-5	i	-2
NCCNC(=O)c1c(O)c2cccc3c2n(c1=O)CCC3	-3	-4	11	i	-8
C#CCOCCOCCOCCNc1nc(N2CCN(C(=O)[C@H](CCCN=C(N)N)n3cc(C(N)[C@H](C)CC)nn3)CC2)nc(N2CCN(C(=O)[C@H](CC(N)=O)n3cc(C(N)[C@@H](C)CC)nn3)CC2)n1 (stereo partly drawn)	-16	-9	-8	i	-5
O=[N+]([O-])c1ccccc1C=NNC(=S)NN=Cc1ccccc1[N+](=O)[O-]	57*	18	9	i	17
CCCCCc1nc2c(C#N)c(-c3ccc(Cl)cc3)ccn2n1	-36	-20	-4	+	-11
O=C(O)CCN1C(=O)/C(=C/c2cn(-c3ccccc3)nc2-c2cccs2)SC1=S	5	1	-157	i	31*
O=C(Nc1ccc2cn[nH]c2c1)c1c(Cl)cccc1Cl	12	-19	-11	i	-3
CCOc1cc(/C=C2/C(=N)N3C=CSC3=NC2=O)ccc1OCCCOc1ccccc1C	-46	-6	-3	i	4
Cc1cccc(NC(=O)Nc2cnccn2)c1C	-1	-4	20*	i	-2
CCOC(=O)c1ccc(N2C(=O)C3C(C2=O)C(C(=O)c2ccc(Cl)cc2)N2CCCC32)cc1 (stereo not drawn)	-46	3	-68	i	28
CCC(=O)c1cn(/C(=C\C(=O)OC(C)(C)C)CCC(OC)OC)cc1CC	7	6	-4	+	0
O=C(O)CCNc1ccc2c(c1)OCCO2	-3	-8	46*	i	3
COc1ccc(NC(=O)c2ccc(NC(=O)c3ccncc3)cc2)cc1	-4	-4	1	i	9
COc1ccc(C(=O)N[C@H](C(=O)Nc2nc3c(s2)CCCC3)C(C)C)cc1	-26	-3	26*	i	0
CCCOc1ccc(N2C(=O)C/C(=C\c3ccccc3)C2=O)cc1	-16	-1	-1	i	-1
COCCN1C[C@@H](CO)O[C@@H](n2cnc3c(NCc4ccc(F)cc4)ncnc32)C1	x	-12	-3	i	-1
COc1cccc(/C=C/C(=O)OCC(=O)c2ccc(Br)cc2)c1	-1	0	18*	i	-7
Nn1c(SCC(=O)Nc2ccccc2Oc2ccccc2)nnc1C1CC1	-6	-8	-23	i	-3
O=c1ccsn1Cc1ccccc1	27	-4	28*	u	-5
COc1ccc(NC(=O)c2ccco2)cn1	-14	-5	26*	i	0
COc1ccccc1NC(=S)N(Cc1ccc(Cl)cc1)CC1CCC(C(=O)O)CC1 (stereo not drawn)	-11	1	28*	i	11
COc1cccc(-c2ccc3c(c2)O[C@@H](CN(C)C(=O)C2CCOCC2)[C@H](C)CN([C@H](C)CO)S3(=O)=O)c1	-2	-7	-6	i	0
CC(C)CCC(CCNCc1ccccn1)c1ccc2c(c1)OCO2 (stereo not drawn)	-4	0	5	+	-1
